Source: PubChem BioAssay (EPA / NIEHS)
Inconclusive results are not listed. Activity calls are given as the source filed them. How the source made its calls, unless noted: active means hit-call score of the fitted dose curve at least 0.9, where 1 is the maximum; inactive means score below 0.9.

What was measured:
[1] = biological target: human RAR-related Orphan Receptor gamma (RORg), RORC (gene 6097) (UniProt P51449); test: ATG_RORg_TRANS: Attagene TRANS-FACTORIAL HepG2 Assay for human RAR-related Orphan Receptor gamma (RORg) (AID 2283011; active means hit-call score of the fitted dose curve at least 0.9, where 1 is the maximum)
Sequence of human RAR-related Orphan Receptor gamma (RORg), RORC (gene 6097) (P51449 whole entry, looked up, the tested form may be a part): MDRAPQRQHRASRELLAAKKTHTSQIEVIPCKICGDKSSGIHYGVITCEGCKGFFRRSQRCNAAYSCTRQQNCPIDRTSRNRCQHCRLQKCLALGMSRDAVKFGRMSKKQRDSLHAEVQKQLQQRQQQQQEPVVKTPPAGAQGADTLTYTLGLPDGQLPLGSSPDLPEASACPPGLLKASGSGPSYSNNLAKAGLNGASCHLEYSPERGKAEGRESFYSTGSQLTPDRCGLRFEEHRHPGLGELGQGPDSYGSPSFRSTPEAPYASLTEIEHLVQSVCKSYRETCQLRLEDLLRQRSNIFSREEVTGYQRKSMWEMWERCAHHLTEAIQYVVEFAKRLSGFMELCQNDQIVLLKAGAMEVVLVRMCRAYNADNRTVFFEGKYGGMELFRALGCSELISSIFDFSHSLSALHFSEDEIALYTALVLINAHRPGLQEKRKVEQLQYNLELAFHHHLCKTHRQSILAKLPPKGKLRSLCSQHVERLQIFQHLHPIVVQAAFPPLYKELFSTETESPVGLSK
Summary of the method: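 First, HepG2 liver cells were transfected with GAL4-UAS-driven reporter constructs and the RORg-Gal4 fusion. Next, they were treated with chemical for 24 h. Finally, reporter mRNA was quantified by RT-PCR and capillary electrophoresis, with upward activity fitted against DMSO.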

[2] = biological target: Retinoic acid receptor RXR-alpha (Homo sapiens) (UniProt P19793); test: ATG_RXRa_TRANS: Attagene TRANS-FACTORIAL HepG2 Assay for human Retinoid X Receptor alpha (RXRa) (AID 2283012; active means hit-call score of the fitted dose curve at least 0.9, where 1 is the maximum)
Sequence of Retinoic acid receptor RXR-alpha (Homo sapiens) (P19793 whole entry, looked up, the tested form may be a part): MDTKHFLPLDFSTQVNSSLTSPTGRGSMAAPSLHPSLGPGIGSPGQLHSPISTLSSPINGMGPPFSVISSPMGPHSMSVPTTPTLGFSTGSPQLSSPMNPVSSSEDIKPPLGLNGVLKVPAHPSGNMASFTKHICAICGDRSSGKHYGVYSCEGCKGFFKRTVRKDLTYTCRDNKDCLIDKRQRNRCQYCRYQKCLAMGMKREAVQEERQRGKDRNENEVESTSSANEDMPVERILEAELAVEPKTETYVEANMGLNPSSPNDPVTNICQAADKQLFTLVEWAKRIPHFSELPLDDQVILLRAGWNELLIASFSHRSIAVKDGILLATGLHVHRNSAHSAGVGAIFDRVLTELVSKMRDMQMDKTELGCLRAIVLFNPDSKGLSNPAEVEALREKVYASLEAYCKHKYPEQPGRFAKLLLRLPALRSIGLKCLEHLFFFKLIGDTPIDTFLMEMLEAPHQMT
Summary of the method: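 HepG2 cells transiently transfected with multiplexed GAL4-UAS reporter units and chimeric NR-GAL4 fusions, dosed 24 h. Reporter mRNA measured by RT-PCR, FAM labelling, HpaI digestion and capillary electrophoresis; gain-of-signal fitted relative to DMSO baseline.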

[3] = biological target: human Retinoid X Receptor beta (RXRb), RXRB (gene 6257) (UniProt P28702); test: ATG_RXRb_TRANS: Attagene TRANS-FACTORIAL HepG2 Assay for human Retinoid X Receptor beta (RXRb) (AID 2283013; active means hit-call score of the fitted dose curve at least 0.9, where 1 is the maximum)
Sequence of human Retinoid X Receptor beta (RXRb), RXRB (gene 6257) (P28702 whole entry, looked up, the tested form may be a part): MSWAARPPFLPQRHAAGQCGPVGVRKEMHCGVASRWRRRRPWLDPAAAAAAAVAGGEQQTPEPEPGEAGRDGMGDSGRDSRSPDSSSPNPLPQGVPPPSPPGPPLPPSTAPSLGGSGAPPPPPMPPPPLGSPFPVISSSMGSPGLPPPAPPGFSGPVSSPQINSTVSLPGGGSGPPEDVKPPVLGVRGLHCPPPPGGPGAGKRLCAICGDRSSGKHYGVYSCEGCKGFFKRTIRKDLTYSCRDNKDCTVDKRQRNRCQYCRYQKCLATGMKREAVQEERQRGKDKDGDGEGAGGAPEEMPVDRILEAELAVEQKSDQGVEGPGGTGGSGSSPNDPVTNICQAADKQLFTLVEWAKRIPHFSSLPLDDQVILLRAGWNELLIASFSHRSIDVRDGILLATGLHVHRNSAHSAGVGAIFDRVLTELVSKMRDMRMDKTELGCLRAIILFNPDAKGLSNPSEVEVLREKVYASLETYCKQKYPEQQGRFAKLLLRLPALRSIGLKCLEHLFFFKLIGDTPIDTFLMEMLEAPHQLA
Summary of the method: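 HepG2 cells transiently transfected with multiplexed reporter units driven by GAL4-UAS and exogenous chimeric NR-Gal4 proteins; treated 24 h. Reporter mRNA measured by RT-PCR, 6-FAM labelling and capillary electrophoresis; gain-of-signal fitted versus DMSO baseline.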

[4] = biological target: human Thyroid Receptor alpha (THRa1), THRA (gene 7067) (UniProt P10827); test: ATG_THRa1_TRANS: Attagene TRANS-FACTORIAL HepG2 Assay for human Thyroid Receptor alpha (THRa1) (AID 2283014; active means hit-call score of the fitted dose curve at least 0.9, where 1 is the maximum)
Sequence of human Thyroid Receptor alpha (THRa1), THRA (gene 7067) (P10827 whole entry, looked up, the tested form may be a part): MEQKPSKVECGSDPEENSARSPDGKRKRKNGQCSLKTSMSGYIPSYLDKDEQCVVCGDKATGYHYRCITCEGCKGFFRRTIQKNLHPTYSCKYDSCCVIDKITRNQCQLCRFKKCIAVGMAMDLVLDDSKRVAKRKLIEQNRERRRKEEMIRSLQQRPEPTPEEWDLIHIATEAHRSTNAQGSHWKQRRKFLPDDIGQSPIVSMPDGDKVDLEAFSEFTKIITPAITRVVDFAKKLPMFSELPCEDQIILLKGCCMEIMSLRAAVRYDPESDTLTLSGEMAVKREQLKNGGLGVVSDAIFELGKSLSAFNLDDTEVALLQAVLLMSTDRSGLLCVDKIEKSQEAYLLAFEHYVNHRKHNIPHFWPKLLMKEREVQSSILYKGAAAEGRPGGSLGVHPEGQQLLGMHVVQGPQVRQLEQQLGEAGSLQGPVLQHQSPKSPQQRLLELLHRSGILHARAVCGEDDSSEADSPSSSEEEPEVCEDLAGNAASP
Summary of the method: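 Reporter transcript induction, read by capillary electrophoresis of 6-FAM-labelled RT-PCR products, reflects activity of a transfected THRa1-Gal4 fusion in HepG2 liver cells. Cells were dosed for 24 h; activity was fitted in the positive direction against DMSO.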

[5] = read-out: Interleukin-1 alpha (IL1a), IL1A (gene 3552); test: BSK_BE3C_IL1a: BioMAP Diversity Plus: BE3C Assay for Interleukin-1 alpha (IL1a) Biomarker Activity (AID 2283016); conditions: primary human bronchial epithelial cells; actives raise or lower the signal
Summary of the method: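 Human primary bronchial epithelial cells (BE3C system) were dosed with compound and IL-1a measured by ELISA 24 h later. Activity was fitted bidirectionally against DMSO baseline; cytotoxicity was tracked in parallel cultures by SRB total-protein staining.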

[6] = read-out: Monocyte Chemoattractant Protein-1 (MCP1), CCL2 (gene 6347); test: BSK_3C_MCP1: BioMAP Diversity Plus: 3C Assay for Monocyte Chemoattractant Protein-1 (MCP1) Biomarker Activity (AID 2283017); conditions: primary human endothelial cells (HUVEC); actives raise or lower the signal
Summary of the method: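 ELISA read-out of MCP-1 from human umbilical vein endothelial cell cultures harvested 24 h post-dosing. Gain or loss of signal was fitted relative to DMSO.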

[7] = read-out: Human Leukocyte Antigen - DR isotype (HLADR), HLA-DRA (gene 3122); test: BSK_3C_HLADR: BioMAP Diversity Plus: 3C Assay for Human Leukocyte Antigen - DR isotype (HLADR) Biomarker Activity (AID 2283019); conditions: primary human endothelial cells (HUVEC); actives raise or lower the signal
Summary of the method: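 ELISA readout of surface HLA-DR on human umbilical vein endothelium, taken 24 h after chemical treatment. Gain- and loss-of-signal were both fitted relative to DMSO.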

[8] = read-out: Interleukin-8 (IL8), CXCL8 (gene 3576); test: BSK_3C_IL8: BioMAP Diversity Plus: 3C Assay for Interleukin-8 (IL8) Biomarker Activity (AID 2283020); conditions: primary human endothelial cells (HUVEC); actives raise or lower the signal
Summary of the method: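 Primary human umbilical vein endothelial cells (3C system) were exposed to test chemical for 24 h, then IL-8 was quantified by ELISA. Responses were fitted bidirectionally against DMSO vehicle as baseline.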

[9] = read-out: Monokine induced gamma interferon (MIG), CXCL9 (gene 4283); test: BSK_3C_MIG: BioMAP Diversity Plus: 3C Assay for Monokine induced gamma interferon (MIG) Biomarker Activity (AID 2283021); conditions: primary human endothelial cells (HUVEC); actives raise or lower the signal
Summary of the method: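 Primary human umbilical vein endothelial cells in the 3C system were exposed to chemical for 24 h, after which MIG was quantified by ELISA. Activity was fitted bidirectionally against DMSO as negative control and baseline.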

[10] = BSK_3C_SRB: Viability Assessment in the BioMAP Diversity Plus: 3C Assay (AID 2283023); conditions: primary human endothelial cells (HUVEC);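 further: fitted both ways against DMSO so a hit may be signal rise or drop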
Summary of the method: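 Absorbance at 560 nm of sulforhodamine B-stained (0.1%) total protein served as a cytotoxicity readout in human umbilical vein endothelial cells, 24 h after chemical treatment. Signal was fitted bidirectionally relative to DMSO.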

[11] = read-out: Matrix Metallopeptidase 1 (MMP1), MMP1 (gene 4312); test: BSK_BE3C_MMP1: BioMAP Diversity Plus: BE3C Assay for Matrix Metallopeptidase 1 (MMP1) Biomarker Activity (AID 2283024); conditions: primary human bronchial epithelial cells; actives raise or lower the signal
Summary of the method: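 Primary human bronchial epithelial cells were dosed with test chemicals, and MMP1 levels were measured by ELISA 24 h later. Data were fitted bidirectionally against DMSO as the negative control and activity baseline.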

[12] = BSK_3C_Vis: BioMAP Diversity Plus: 3C Assay for Morphology Visualization (AID 2283025); conditions: primary human endothelial cells (HUVEC);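 further: fitted both ways so gain or loss versus DMSO counts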
Summary of the method: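 Human umbilical vein endothelial cells in the 3C system were imaged by light microscopy 24 h after chemical dosing to record cell morphology. Activity was fitted bidirectionally against DMSO as negative control and baseline; the endpoint serves as a background control.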

[13] = read-out: Pselectin, SELP (gene 6403); test: BSK_4H_Pselectin: BioMAP Diversity Plus: 4H Assay for Pselectin Biomarker Activity (AID 2283026); conditions: primary human endothelial cells (HUVEC); actives raise or lower the signal
Summary of the method: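 Primary human umbilical vein endothelial cells were exposed to test chemical for 24 h, then cell-surface P-selectin was quantified by ELISA. Activity was fitted bidirectionally against DMSO as negative control and baseline.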

[14] = BSK_4H_SRB: Viability Assessment in the BioMAP Diversity Plus: 4H Assay (AID 2283027); conditions: primary human endothelial cells (HUVEC);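 further: cells exposed to compound for 24 h before staining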
Summary of the method: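 Human umbilical vein endothelial cells, 24 h after chemical dosing; total protein measured by 0.1% sulforhodamine B staining after 10% TCA fixation, read at 560 nm. Bidirectional fitting against DMSO.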

[15] = BSK_BE3C_SRB: Viability Assessment in the BioMAP Diversity Plus: BE3C Assay (AID 2283028); conditions: primary human bronchial epithelial cells;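 on AC50: fitted both ways so AC50 may mark signal gain or loss versus DMSO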
Summary of the method: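 Cells (human bronchial epithelial, primary) are treated with chemicals, and after 24 h the parallel cultures are fixed in 10% TCA. These are then stained with 0.1% SRB and read at 560 nm. Gain or loss of signal is fitted relative to DMSO.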

[16] = read-out: Thrombomodulin, THBD (gene 7056); test: BSK_3C_Thrombomodulin: BioMAP Diversity Plus: 3C Assay for Thrombomodulin Biomarker Activity (AID 2283029); conditions: primary human endothelial cells (HUVEC); actives raise or lower the signal
Summary of the method: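 Primary human umbilical vein endothelial cells (3C system) were exposed to chemical for 24 h, then thrombomodulin levels were measured by ELISA. Activity was fitted bidirectionally against the DMSO negative control as baseline.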

[17] = read-out: Urokinase-type plasminogen activator receptor (uPAR), PLAUR (gene 5329); test: BSK_4H_uPAR: BioMAP Diversity Plus: 4H Assay for Urokinase-type plasminogen activator receptor (uPAR) Biomarker Activity (AID 2283030); conditions: primary human endothelial cells (HUVEC); actives raise or lower the signal
Summary of the method: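 Cell-surface uPAR ELISA signal, measured 24 h after dosing human umbilical vein endothelial cells, was analyzed with bidirectional fitting relative to DMSO. Parallel SRB staining of total protein tracked overt cytotoxicity.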

[18] = read-out: E-selectin (Homo sapiens) (UniProt P16581); test: BSK_3C_Eselectin: BioMAP Diversity Plus: 3C Assay for Eselectin Biomarker Activity (AID 2283015); conditions: primary human endothelial cells (HUVEC); actives raise or lower the signal;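 further: cell surface E-selectin protein quantified by ELISA 24 h after dosing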
Summary of the method: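 ELISA read-out of E-selectin on endothelial monolayers after 24 h chemical treatment. Human umbilical vein primary cells served as the system, with DMSO defining baseline activity for bidirectional fitting.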

[19] = read-out: Monocyte Chemoattractant Protein-1 (MCP1), CCL2 (gene 6347); test: BSK_4H_MCP1: BioMAP Diversity Plus: 4H Assay for Monocyte Chemoattractant Protein-1 (MCP1) Biomarker Activity (AID 2283018); conditions: primary human endothelial cells (HUVEC); actives raise or lower the signal
Summary of the method: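 Human umbilical vein endothelial cells (4H system) dosed with chemical; MCP-1 measured by ELISA 24 h after dosing. Bidirectional curve fitting against DMSO negative control as baseline; parallel SRB total-protein staining tracks overt cytotoxicity.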

[20] = biological target: human Vitamin D Receptor (VDR), VDR (gene 7421) (UniProt P11473); test: ATG_VDR_TRANS: Attagene TRANS-FACTORIAL HepG2 Assay for human Vitamin D Receptor (VDR) (AID 2283022; active means hit-call score of the fitted dose curve at least 0.9, where 1 is the maximum)
Sequence of human Vitamin D Receptor (VDR), VDR (gene 7421) (P11473 whole entry, looked up, the tested form may be a part): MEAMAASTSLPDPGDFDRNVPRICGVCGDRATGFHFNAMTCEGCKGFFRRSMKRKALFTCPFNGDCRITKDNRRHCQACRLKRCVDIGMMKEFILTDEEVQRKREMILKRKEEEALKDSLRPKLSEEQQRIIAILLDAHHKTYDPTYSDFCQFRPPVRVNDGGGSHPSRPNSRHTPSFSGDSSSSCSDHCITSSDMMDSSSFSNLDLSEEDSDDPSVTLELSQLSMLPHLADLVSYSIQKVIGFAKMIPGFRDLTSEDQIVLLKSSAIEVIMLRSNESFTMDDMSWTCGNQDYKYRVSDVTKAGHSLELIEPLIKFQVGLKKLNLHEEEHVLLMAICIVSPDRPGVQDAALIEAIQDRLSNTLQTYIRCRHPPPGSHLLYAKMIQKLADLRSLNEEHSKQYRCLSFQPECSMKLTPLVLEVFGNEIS
Summary of the method: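 Steps: transfect HepG2 with GAL4-UAS-driven reporter constructs; dose compounds 24 h; isolate RNA, reverse-transcribe, PCR-amplify with 6-FAM-labelled primer extension and HpaI digestion; quantify fragments by capillary electrophoresis relative to DMSO.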

Measured: AC50

Sequence of E-selectin (Homo sapiens) (P16581 whole entry, looked up): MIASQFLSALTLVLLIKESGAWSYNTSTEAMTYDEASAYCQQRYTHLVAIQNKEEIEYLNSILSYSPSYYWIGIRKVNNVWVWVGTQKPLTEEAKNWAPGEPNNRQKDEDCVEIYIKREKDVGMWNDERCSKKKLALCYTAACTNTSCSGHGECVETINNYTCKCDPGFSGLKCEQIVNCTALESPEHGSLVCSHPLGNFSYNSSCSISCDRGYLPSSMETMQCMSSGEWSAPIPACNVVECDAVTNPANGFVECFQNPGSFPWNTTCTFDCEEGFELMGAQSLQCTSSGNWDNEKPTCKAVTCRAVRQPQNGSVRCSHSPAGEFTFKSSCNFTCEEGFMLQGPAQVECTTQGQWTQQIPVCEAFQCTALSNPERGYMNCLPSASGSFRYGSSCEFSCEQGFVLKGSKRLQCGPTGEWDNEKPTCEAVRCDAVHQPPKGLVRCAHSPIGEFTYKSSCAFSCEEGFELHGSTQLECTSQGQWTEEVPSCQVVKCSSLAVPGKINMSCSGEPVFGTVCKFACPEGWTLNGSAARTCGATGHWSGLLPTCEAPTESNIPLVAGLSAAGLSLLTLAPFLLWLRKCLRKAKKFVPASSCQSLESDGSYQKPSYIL

CCCCOC(=O)c1ccccc1C(=O)O
inactive: [1] | [2] | [3] | [4] | [5] | [6] | [7] | [8] | [9] | [10] | [11] | [13] | [14] | [15] | [16] | [17]
active: [12] 0.28 µM

CCOP(=S)(OCC)Oc1ccc([N+](=O)[O-])cc1
inactive: [1] | [3] | [18] | [5] | [6] | [7] | [8] | [9] | [10] | [11] | [13] | [14] | [16] | [17]
active: [12] 39 µM | [15] 21.5 µM

CCOP(=S)(OCC)Oc1ccc2c(C)c(Cl)c(=O)oc2c1
inactive: [1] | [2] | [4] | [5] | [6] | [19] | [7] | [8] | [9] | [10] | [11] | [12] | [13] | [14] | [17]
active: [15] 20 µM | [16] 6.69 µM

CN(C)NC(=O)CCC(=O)O
inactive: [1] | [3] | [4] | [5] | [6] | [7] | [8] | [9] | [20] | [10] | [11] | [12] | [13] | [14] | [15] | [16] | [17]

O=C(O)c1cc(Oc2ccc(C(F)(F)F)cc2Cl)ccc1[N+](=O)[O-]
active: [12] 9.8 µM
inactive: [1] | [2] | [3] | [4] | [18] | [5] | [6] | [19] | [7] | [8] | [9] | [10] | [11] | [13] | [14] | [15] | [16] | [17]

Cc1cc(C2CC2)nc(Nc2ccccc2)n1
active: [3] 75.3 µM | [4] 64 µM | [6] 32.1 µM | [7] 15.2 µM | [10] 24.8 µM | [12] 37.5 µM | [16] 33.7 µM
inactive: [1] | [2] | [18] | [5] | [8] | [9] | [20] | [11] | [13] | [14] | [15] | [17]

CCCCOC(=O)[C@@H](C)Oc1ccc(Oc2ccc(C#N)cc2F)cc1
inactive: [1] | [2] | [4] | [18] | [5] | [6] | [19] | [7] | [8] | [9] | [10] | [11] | [12] | [13] | [14] | [15] | [16] | [17]
